# What was measured:
# Settings in all cases: concentration: 1 μM, replicates: in singlicate; n = 1
# [1] = system: JAK1(JH2domain-pseudokinase)
# [2] = system: JAK2(JH1domain-catalytic)
# [3] = system: JAK3(JH1domain-catalytic)
# JNK1 = system: T1, JNK1
# T1 construct: gene MAPK8
# JNK2 = system: T2, JNK2
# T2 construct: gene MAPK9
# JNK3 = system: T3, JNK3
# T3 construct: gene MAPK10
# KIT-autoinhibited = system: KIT-autoinhibited
# KIT = system: KIT
# LATS1 = system: LATS1
# LATS2 = system: LATS2
# LCK = system: LCK
# LIMK1 = system: LIMK1
# LIMK2 = system: LIMK2
# LKB1 = system: T4, LKB1
# T4 construct: gene STK11
# LOK = system: T5, LOK
# T5 construct: gene STK10
# LRRK2 = system: LRRK2
# LTK = system: LTK
# LYN = system: LYN
# LZK = system: T6, LZK
# T6 construct: gene MAP3K13
# MAK = system: MAK
# 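Also: KINOMEscan kinase panel screen.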
SMILES,%Inh [1],%Inh [2],%Inh [3],%Inh (JNK1),%Inh (JNK2),%Inh (JNK3),%Inh (KIT-autoinhibited),%Inh (KIT),%Inh (LATS1),%Inh (LATS2),%Inh (LCK),%Inh (LIMK1),%Inh (LIMK2),%Inh (LKB1),%Inh (LOK),%Inh (LRRK2),%Inh (LTK),%Inh (LYN),%Inh (LZK),%Inh (MAK)
c1ccc(-c2cnc3nccnn23)cc1 [AH20685],0%,0%,0%,54%,20%,4%,0%,5%,0%,0%,11%,19%,0%,0%,0%,5%,0%,64%,0%,33%
CN1CCN(CCCNc2nccc(-c3c(-c4ccc(F)cc4)nn4cc(C(F)(F)F)ccc34)n2)CC1 [GW621581],0%,32%,0%,58%,91.7%,91.9%,0%,7%,0%,0%,36%,0%,0%,5%,0%,69%,0%,0%,0%,3%
CN1CCN(Cc2cccc(-c3ccc4c(Nc5ccc(Oc6ccccc6)cc5)ccnc4c3)c2)CC1 [GW578342],0%,0%,0%,0%,0%,0%,11%,93.7%,10%,0%,95.2%,0%,0%,12%,21%,0%,38%,58%,0%,27%
O=C(Nc1cccc(-c2nn3ncccc3c2-c2ccnc(Nc3ccccc3)n2)c1)c1c(F)cccc1F [GSK198271],0%,2%,0%,31%,56%,21%,20%,100%,0%,0%,99.3%,75%,0%,3%,99%,0%,0%,99.4%,0%,19%
Nc1n[nH]c2cnc(-c3ccccc3)cc12 [SB-642124],0%,75%,91%,13%,0%,6%,12%,0%,0%,2%,0%,19%,1%,0%,0%,12%,0%,3%,0%,37%
Cc1ccc(C(=O)Nc2ccc(Nc3ccnc4cc(-c5nccs5)ccc34)cc2O)cc1.Cl [GW494702],0%,25%,0%,18%,3%,9%,0%,73%,0%,0%,86%,26%,0%,0%,68%,0%,1%,65%,21%,46%
Clc1ccc(-c2nn3ncccc3c2-c2ccnc(Nc3ccc4c(c3)OCCO4)n2)cc1 [GW829116],17%,2%,0%,99.2%,99.9%,100%,36%,99.9%,0%,0%,83%,0%,0%,0%,71%,0%,19%,27%,0%,0%
c1ccc(Oc2ccc(Nc3ccnc4cc(-c5ccc(CNCCN6CCOCC6)o5)ccc34)cc2)nc1 [GW567145],0%,7%,0%,18%,2%,0%,4%,79%,8%,0%,78%,0%,0%,20%,30%,20%,0%,28%,32%,0%
CC(=O)Nc1nc2cnc(Nc3cc(NC(=O)c4cccc(C5(C#N)CC5)c4Cl)ccc3C)nc2s1,9%,0%,0%,0%,0%,0%,0%,99.8%,26%,0%,91.1%,0%,0%,0%,54%,0%,0%,79%,6%,0%
Cc1ccc(C(=O)N2CC[C@@H](O)C2)cc1-n1c(C)cc(OCc2ccc(F)cc2F)c(Br)c1=O,48%,0%,1%,14%,0%,0%,0%,87%,0%,0%,99.4%,0%,0%,36%,0%,0%,0%,74%,0%,0%
NCCCC(NC(=O)c1cc(Br)c(-c2ccnc3[nH]ccc23)s1)c1ccccc1.O=C(O)C(F)(F)F.O=C(O)C(F)(F)F (stereo not shown) [GSK1287544],0%,91.3%,87%,36%,22%,19%,0%,22%,66%,89%,9%,6%,6%,0%,0%,42%,0%,0%,0%,34%
Cc1ccc(S(=O)(=O)Nc2ccc(Nc3nccc(Nc4cccc5[nH]ncc45)n3)cc2)cc1 [GSK581271],16%,68%,3%,44%,27%,29%,0%,85%,0%,0%,39%,13%,0%,0%,0%,23%,10%,0%,0%,12%
O=C(Nc1cccc(-c2nn3ccccc3c2-c2ccnc(Nc3cccc(F)c3)n2)c1)c1c(F)ccc(F)c1Cl [GSK357952],0%,25%,0%,11%,23%,19%,0%,98.2%,0%,49%,99.1%,43%,0%,0%,97.6%,32%,10%,83%,0%,22%
COc1cc2c(cc1OCCN1CCNCC1)ncc1c3ccc(C#N)cc3[nH]c21,45%,64%,85%,13%,0%,0%,55%,70%,0%,42%,45%,0%,0%,15%,42%,99.3%,0%,0%,100%,2%
COCCOCCOc1cc2ncc3c4ccc(C#N)cc4[nH]c3c2cc1OC,68%,11%,84%,5%,0%,0%,61%,73%,2%,10%,35%,16%,1%,15%,73%,95.4%,34%,31%,1%,0%
C[C@@H]1CC[C@@H](C(=O)Nc2ccccc2)CN1c1cc(-c2ccc3c(N)n[nH]c3c2)nc(N)n1 [GSK2286062],2%,0%,0%,0%,13%,1%,0%,18%,0%,2%,2%,0%,3%,20%,0%,0%,0%,0%,0%,22%
c1ccc(-c2n[nH]cc2Nc2ccnc3ccccc23)nc1 [GW694077],33%,94.2%,88%,92.6%,60%,90%,0%,33%,0%,0%,0%,0%,13%,94%,0%,78%,0%,0%,0%,0%
